Structures are written as SMILES. This is part of a sample that, as a whole, favours compounds with a hit. Of some 79,000 tested, about 15% had one in any assay. A number with no mark means an inactive call. Calls of active or inactive are those of the source. Cut-off read from the data, not from the text of the source: active = growth inhibition above about 70%; inactive = the rest.

The nature of assay [1]: NCI Yeast Anticancer Drug Screen. Data for the rad50 strain (AID 155).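 Note: 0% = growth of vehicle-only cultures of the same strain.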 As to conditions: S. cerevisiae rad50 strain growth inhibition; at 50.0 µM; hits give high values. Summed up:
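Relative growth inhibition (compound vs vehicle) was measured in yeast with a defined repair-gene alteration.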

Assay [2] in a line: NCI Yeast Anticancer Drug Screen. Data for the mec2-1 strain (AID 157). The following applies: S. cerevisiae mec2-1 strain, at 50.0 µM, hits give high values. The procedure, abridged:
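Mutant yeast (mec2-1) grown with compound; growth inhibition relative to vehicle control reported.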

Assay [3] is described as follows: NCI Yeast Anticancer Drug Screen. Data for the sgs1 mgt1 strain (AID 161).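 Note: 0% = growth of cultures given vehicle only.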 The following applies: S. cerevisiae sgs1 mgt1 strain, at 50.0 µM, hits give high values. The procedure, abridged:
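This yeast growth screen uses a strain with defined DNA-repair lesions; compound-treated growth is compared with vehicle-treated growth.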

The nature of assay [4]: NCI Yeast Anticancer Drug Screen. Data for the cln2 rad14 strain (AID 165).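 Note: 0% = growth equal to vehicle treated cultures.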 The following applies: S. cerevisiae cln2 rad14 strain, at 50.0 µM, hits give high values. Summed up:
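Readout is yeast growth inhibition versus vehicle-treated controls, using a strain with cln2 and rad14 alterations exposed to compound.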

Assay [5] in a line: NCI Yeast Anticancer Drug Screen. Data for the bub3 strain (AID 167). As to conditions: S. cerevisiae bub3 mutant strain, at 50.0 µM, hits give high values. Summed up:
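Screening used yeast with an engineered genetic alteration affecting cell cycle control. Compound-exposed cultures were compared with vehicle cultures, and reduced growth was taken as inhibition.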

Assay [6] in a line: NCI Yeast Anticancer Drug Screen. Data for the mlh1 rad18 strain (AID 175). As to conditions: S. cerevisiae mlh1 rad18 strain growth inhibition; at 50.0 µM; hits give high values. Summed up:
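Genetically defined yeast (DNA repair-deficient) exposed to compounds; growth inhibition determined relative to vehicle.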

As to `O=C1OC(c2ccc(F)cc2)CC1CN1CCOCC1` (centres undefined), the growth inhibition in assay [1] is 0.45%; in assay [2], 12.6%; in assay [3] it was 30.6%; in assay [4], 27.3%; in assay [5] it was 24.3%; in assay [6], 38.5%.
Consider `O=C(CCNNC(=O)c1ccncc1)NCc1ccccc1`, for which the growth inhibition in assay [1] was 8.25%; in assay [2] it was 11.6%; in assay [3] it was 11.9%; in assay [4] it was -46%; in assay [5], -9.8%; in assay [6], 7.3%.
In the case of `Cc1c(O)cnc2nn(-c3ccccc3)c(=N)n12`, the growth inhibition in assay [1] was 19.5%; in assay [2], 11.4%; in assay [3], 35.7%; in assay [4], 15.9%; in assay [5], 15%; in assay [6] it was 12.9%.
As to `Cc1ccc(C(=O)NC2c3ccccc3Oc3ccccc32)cc1`, the growth inhibition in assay [1] was -0.25%; in assay [2] it was -7.7%; in assay [3], 4.65%; in assay [4], -12%; in assay [5], 6.85%; in assay [6] it was -5%.
As to `CC1(C)/C(=C\CO)C2CCC1C2` (centres undefined), the growth inhibition in assay [1] was 12.7%; in assay [2] it was 0.05%; in assay [3], 1.95%; in assay [4], -4.95%; in assay [5], -2.65%; in assay [6], 3.7%.
Take `COC(=O)CCCCC1=CCC2C(=O)C=C(O)C2C1` (centres undefined): the growth inhibition in assay [1] was -13.3%; in assay [2], 13.1%; in assay [3], -11.2%; in assay [4], -2.5%; in assay [5], -6.6%; in assay [6], -18.8%.
As to `CC(=O)OCCO`, the growth inhibition in assay [1] was 9.6%; in assay [2], 3.5%; in assay [3], -9.65%; in assay [4] it was -6.35%; in assay [5], -41.8%; in assay [6], 17.6%.
`CCCNc1ccc(C2=NCCCN2)cc1`: the growth inhibition in assay [1] is 0.55%; in assay [2], -19.1%; in assay [3], -3.9%; in assay [4], 7.25%; in assay [5] it was 17.5%; in assay [6] it was -1.5%.
`CC(=O)OC(C(=O)O)c1ccccc1` (centres undefined): the growth inhibition was 15.9% in assay [1]; -12.1% in assay [2]; 0.25% in assay [3]; 13.8% in assay [4]; -8% in assay [5]; 23.5% in assay [6].
As to `O=C(c1ccc(O)cc1)c1ccc(O)cc1`, the growth inhibition in assay [1] was 30.4%; in assay [2], -6.6%; in assay [3] it was 15.2%; in assay [4], -49.1%; in assay [5] it was -9.15%; in assay [6], 17.2%.
In the case of `Cc1cc(/C=C/c2ccc3cc(N(C)C)ccc3[n+]2C)c(C)n1-c1ccccc1`, the growth inhibition is 87.2% (active) in assay [1]; 87.2% (active) in assay [2]; 92.8% (active) in assay [3]; 93.2% (active) in assay [4]; 70.8% (active) in assay [5]; 95.8% (active) in assay [6].
As for `C[C@]12CC[C@@H]3c4ccc(OCC(=O)O)cc4CC[C@H]3[C@@H]1CCC2=O`, the growth inhibition in assay [1] is 16%; in assay [2], 0.35%; in assay [3] it was -18.7%; in assay [4], -8%; in assay [5], 5.6%; in assay [6], 2.05%.
For the molecule `CCN(CC)CCCC(C)Nc1ccnc(/C=C/c2ccc(Cl)cc2)c1` (centres undefined), the growth inhibition in assay [1] was 2.75%; in assay [2], -1.2%; in assay [3] it was -16.1%; in assay [4] it was -2.55%; in assay [5], -39.5%; in assay [6], -19%.
For `COc1ccccc1NC(=O)C1=C(C)NC(C)=C(C(=O)Nc2ccccc2OC)C1c1cccc([N+](=O)[O-])c1`, the growth inhibition in assay [1] was -3.3%; in assay [2], 23.2%; in assay [3], -8.05%; in assay [4], -3.9%; in assay [5] it was 20.4%; in assay [6], 11.3%.
Take `Cc1ccc(Cl)cc1NC(=O)N(C)CCO`: the growth inhibition in assay [1] is 6.3%; in assay [2], 7.65%; in assay [3], 9.9%; in assay [4], 16.6%; in assay [5] it was 4.05%; in assay [6] it was 22.7%.
In the case of `C=CCNC(=O)c1ccc(OC)cc1`, the growth inhibition was 12.5% in assay [1]; 6.5% in assay [2]; 22.5% in assay [3]; 1.7% in assay [4]; -4.5% in assay [5]; 5.7% in assay [6].
For `C/C(=N/NC(N)=O)c1ccco1`, the growth inhibition is 1.1% in assay [1]; -1.05% in assay [2]; -3.55% in assay [3]; -2% in assay [4]; 1.95% in assay [5]; -3.55% in assay [6].
`CC(=O)c1cc2c(cc1F)C(C)(C)CCC2(C)C`: the growth inhibition in assay [1] is -23.2%; in assay [2], -30.4%; in assay [3], -19.1%; in assay [4], -32.5%; in assay [5], -20.1%; in assay [6], -18.6%.
With `COC(=O)/C=C/C(=O)NC(N)=O`, the growth inhibition in assay [1] is -19.6%; in assay [2], -41.2%; in assay [3], -22.1%; in assay [4] it was 9.95%; in assay [5], -17.2%; in assay [6] it was -8.05%.

The values above are taken from PubChem BioAssay (NCI).
